Test results published in PubChem BioAssay (NCI).
About 83,000 compounds went through this panel and 20% of them were active in at least one assay; those are over-represented in the sample as a whole.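 The endpoint reported here, percent growth, reads 100 for growth as untreated, 0 for no net growth and -100 for all cells dead.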 Activity calls are given as the source filed them. How the source made its calls: active means growth percent below 10; inactive means the rest.

How the values were obtained:
Assay in all cases: NCI-60 one-dose screen, 48 h (100 = growth as untreated, 0 = no growth, -100 = all killed)
Settings in all cases: 10 µM unless noted
HCT-15 colon = test system: HCT-15 colon
HT29 colon = test system: HT29 colon
SNB-75 CNS = test system: SNB-75 CNS
SNB-19 CNS = test system: SNB-19 CNS
U251 CNS = test system: U251 CNS
PC-3 prostate = test system: PC-3 prostate
SK-MEL-5 melanoma = test system: SK-MEL-5 melanoma
UACC-62 melanoma = test system: UACC-62 melanoma
LOX IMVI melanoma = test system: LOX IMVI melanoma
SK-MEL-2 melanoma = test system: SK-MEL-2 melanoma
SN12C renal = test system: SN12C renal
UO-31 renal = test system: UO-31 renal
TK-10 renal = test system: TK-10 renal
ACHN renal = test system: ACHN renal
CAKI-1 renal = test system: CAKI-1 renal
A498 renal = test system: A498 renal
MOLT-4 leukemia = test system: MOLT-4 leukemia
CCRF-CEM leukemia = test system: CCRF-CEM leukemia
EKVX NSCLC = test system: EKVX NSCLC
SK-MEL-28 melanoma = test system: SK-MEL-28 melanoma

Measured: growth

Nn1c(N/N=C/c2nc3ccccc3s2)n[nH]c1=S
inactive: HCT-15 colon 122% | HT29 colon 112% | SNB-75 CNS 51.5% | SNB-19 CNS 104% | U251 CNS 113% | PC-3 prostate 97.8% | SK-MEL-5 melanoma 100% | UACC-62 melanoma 92.1% | LOX IMVI melanoma 102% | SK-MEL-2 melanoma 107% | SN12C renal 86.3% | UO-31 renal 58% | TK-10 renal 88.3% | ACHN renal 98% | CAKI-1 renal 66.7% | A498 renal 77.5% | MOLT-4 leukemia 115%

O=c1c2ccccc2nc(COc2ccccc2)n1NS(=O)(=O)c1ccc(Cl)cc1
inactive: HCT-15 colon 54.4% | HT29 colon 80% | SNB-75 CNS 36.9% | SNB-19 CNS 79.8% | U251 CNS 87.8% | PC-3 prostate 82.7% | SK-MEL-5 melanoma 94.5% | UACC-62 melanoma 76.9% | LOX IMVI melanoma 83.6% | SK-MEL-2 melanoma 74.7% | SN12C renal 76.6% | UO-31 renal 62.7% | TK-10 renal 153% | ACHN renal 92.8% | CAKI-1 renal 73.1% | A498 renal 63.3% | CCRF-CEM leukemia 97% | MOLT-4 leukemia 69.5%

NC(N)=Nc1ccc(Oc2cccc(NC(N)=Nc3ccc(Br)cc3)c2)cn1
active: LOX IMVI melanoma 0.0918%
inactive: HCT-15 colon 85.4% | HT29 colon 59.7% | SNB-75 CNS 68.6% | SNB-19 CNS 18.8% | U251 CNS 43.1% | PC-3 prostate 38.2% | SK-MEL-5 melanoma 35.6% | UACC-62 melanoma 63.2% | SK-MEL-2 melanoma 84.3% | EKVX NSCLC 62% | SN12C renal 20.6% | UO-31 renal 85% | TK-10 renal 69.1% | ACHN renal 95.5% | A498 renal 64.3% | CCRF-CEM leukemia 58.5% | MOLT-4 leukemia 65%

O=C(NCc1ncc[nH]1)c1ccc(-c2nc3ccc4[nH]ncc4c3c3c2CCCC3)cc1
inactive: HCT-15 colon 48% | HT29 colon 22.3% | SNB-75 CNS 30.1% | SNB-19 CNS 13.9% | U251 CNS 13.2% | EKVX NSCLC 47.9% | SN12C renal 10.5% | UO-31 renal 51.6% | ACHN renal 42%
active: PC-3 prostate 2.66% | SK-MEL-5 melanoma 8.91% | UACC-62 melanoma 4.94% | LOX IMVI melanoma 3.29% | SK-MEL-2 melanoma -32.6% | TK-10 renal -2.79% | A498 renal -13.7% | MOLT-4 leukemia -23.5%

C#Cc1nc(C(C)=O)cs1
inactive: HCT-15 colon 99.4% | HT29 colon 110% | SNB-75 CNS 85.5% | SNB-19 CNS 102% | U251 CNS 102% | PC-3 prostate 98.4% | SK-MEL-5 melanoma 104% | LOX IMVI melanoma 94.7% | SK-MEL-28 melanoma 106% | SK-MEL-2 melanoma 111% | EKVX NSCLC 103% | SN12C renal 102% | UO-31 renal 90.1% | TK-10 renal 104% | ACHN renal 106% | CAKI-1 renal 87.2% | A498 renal 106% | CCRF-CEM leukemia 96.9% | MOLT-4 leukemia 101%

O=C(NNc1nc2cc(F)ccc2n2c(CN3CCC(O)C3)ccc12)c1cnccn1 (stereo not given)
active: SK-MEL-5 melanoma 4.28% | UACC-62 melanoma 0.128% | LOX IMVI melanoma -0.788% | MOLT-4 leukemia 3.23%
inactive: HCT-15 colon 25.7% | HT29 colon 23.8% | SNB-75 CNS 51.9% | SNB-19 CNS 22.3% | U251 CNS 19.9% | PC-3 prostate 25.2% | SK-MEL-2 melanoma 20% | EKVX NSCLC 10.1% | SN12C renal 24.3% | UO-31 renal 11% | TK-10 renal 20.5% | ACHN renal 14.3% | A498 renal 26.2% | CCRF-CEM leukemia 10.3%

CCc1cccc2c3c(sc12)C(c1ccc(Cl)cc1)C(C#N)=C(/N=C/c1ccc(Cl)cc1)O3 (stereo not given)
inactive: HCT-15 colon 25% | SNB-19 CNS 20.1% | U251 CNS 20.5% | PC-3 prostate 16.5% | SK-MEL-5 melanoma 14.5% | LOX IMVI melanoma 26.5% | SK-MEL-28 melanoma 56.7% | SK-MEL-2 melanoma 31% | EKVX NSCLC 45.8% | SN12C renal 33.9% | UO-31 renal 39.9% | TK-10 renal 56.4% | ACHN renal 41.7% | CAKI-1 renal 37.5% | CCRF-CEM leukemia 13% | MOLT-4 leukemia 30.2%
active: HT29 colon 7.88% | SNB-75 CNS -13.9% | A498 renal -4.9%

CCO/C=N/C1=C(C#N)C(c2ccc(Cl)cc2)c2sc3c(C)cccc3c2O1 (stereo not given)
active: HT29 colon 4.77% | SNB-75 CNS -5.08% | A498 renal -5.08%
inactive: HCT-15 colon 12.5% | SNB-19 CNS 18.4% | U251 CNS 20.7% | PC-3 prostate 12% | SK-MEL-5 melanoma 30.7% | LOX IMVI melanoma 22.1% | SK-MEL-28 melanoma 60.5% | SK-MEL-2 melanoma 42.6% | EKVX NSCLC 45.9% | SN12C renal 26.2% | UO-31 renal 30.3% | TK-10 renal 62.2% | ACHN renal 31.8% | CAKI-1 renal 39.5% | CCRF-CEM leukemia 16.2% | MOLT-4 leukemia 18.8%

N#Cc1cn(Cc2ccc(Cl)cc2Cl)c(C(=O)c2ccc(Br)cc2)c1N
inactive: HCT-15 colon 94.6% | HT29 colon 102% | SNB-75 CNS 89.6% | SNB-19 CNS 69.5% | U251 CNS 86.1% | PC-3 prostate 86.9% | SK-MEL-5 melanoma 97.5% | UACC-62 melanoma 82.8% | LOX IMVI melanoma 90.1% | SK-MEL-2 melanoma 97.9% | EKVX NSCLC 93.8% | SN12C renal 101% | UO-31 renal 81.6% | TK-10 renal 101% | ACHN renal 99% | CAKI-1 renal 92.3% | A498 renal 86.7% | CCRF-CEM leukemia 108% | MOLT-4 leukemia 98.9%

COc1cc(/C=N/NC(=O)c2cn(C3CC3)c3c(OC)c(N4CC5CCCNC5C4)c(F)cc3c2=O)ccc1O (stereo not given)
active: HT29 colon -0.257% | U251 CNS -67% | LOX IMVI melanoma -83.5% | CCRF-CEM leukemia 2.53% | MOLT-4 leukemia 2.34%
inactive: HCT-15 colon 32% | SNB-75 CNS 106% | SNB-19 CNS 26.2% | PC-3 prostate 45.1% | SK-MEL-5 melanoma 95.4% | SK-MEL-28 melanoma 94.4% | SK-MEL-2 melanoma 113% | EKVX NSCLC 24.9% | SN12C renal 23.8% | UO-31 renal 81.1% | TK-10 renal 119% | ACHN renal 35.3% | CAKI-1 renal 82.9% | A498 renal 99.4%

NC(N)=Nc1ccc(Nc2cccc(Nc3ccc(Cl)c(C(F)(F)F)c3)c2)cn1
active: SNB-19 CNS 4.1% | U251 CNS -43.2% | PC-3 prostate -24.9% | CCRF-CEM leukemia 5.61%
inactive: HCT-15 colon 68.4% | HT29 colon 29.8% | SNB-75 CNS 45.6% | SK-MEL-5 melanoma 34.5% | LOX IMVI melanoma 13.8% | SK-MEL-28 melanoma 40.3% | SK-MEL-2 melanoma 53.7% | EKVX NSCLC 43.1% | SN12C renal 13.3% | UO-31 renal 82.3% | TK-10 renal 98% | ACHN renal 78.1% | CAKI-1 renal 41.6% | A498 renal 58.8% | MOLT-4 leukemia 12.8%

Cn1ccnc1C(=O)/C=C/c1ccc(CNC(=O)c2ccc(Cl)cc2)cc1
active: HCT-15 colon -14.5% | HT29 colon -16.3% | U251 CNS 7.03% | LOX IMVI melanoma -89.2% | UO-31 renal -11.3% | ACHN renal 2.81% | CCRF-CEM leukemia 7.64% | MOLT-4 leukemia 0.825%
inactive: SNB-75 CNS 56% | SNB-19 CNS 11.1% | PC-3 prostate 19.9% | SK-MEL-5 melanoma 32.6% | SK-MEL-28 melanoma 45.2% | SK-MEL-2 melanoma 91.7% | EKVX NSCLC 26.4% | SN12C renal 17.3% | TK-10 renal 21.3% | CAKI-1 renal 35.9% | A498 renal 21.1%

O=C1[C@H]2Cc3c([nH]c4ccccc34)[C@@H](c3ccc(Br)cc3)N2C(=O)CN1C1CCN(CC2CCCCC2)CC1
inactive: SK-MEL-2 melanoma 16.7% | UO-31 renal 12.3%
active: HCT-15 colon -91.2% | HT29 colon -71.1% | SNB-75 CNS -1.64% | SNB-19 CNS 4.34% | U251 CNS -90.8% | PC-3 prostate -52.3% | SK-MEL-5 melanoma -99.8% | LOX IMVI melanoma -87.1% | SK-MEL-28 melanoma -95.5% | EKVX NSCLC -79.2% | SN12C renal -96.9% | TK-10 renal -85.2% | ACHN renal -95.1% | CAKI-1 renal -32.9% | A498 renal -15.4% | CCRF-CEM leukemia -27.9% | MOLT-4 leukemia -43.5%

CC(=O)Nc1cccc(Nc2nc(N[C@@H](C)c3ccccc3)c3ccccc3n2)c1
inactive: HCT-15 colon 10.4% | SNB-19 CNS 20.6% | U251 CNS 14.3% | PC-3 prostate 21.3% | UACC-62 melanoma 28.6% | SK-MEL-2 melanoma 38.2% | SN12C renal 33.4% | UO-31 renal 19.2% | TK-10 renal 54.1% | ACHN renal 28.6% | CAKI-1 renal 18.5%
active: HT29 colon 4.28% | SNB-75 CNS -19.3% | SK-MEL-5 melanoma -5.52% | LOX IMVI melanoma -70.2% | A498 renal -33.5% | MOLT-4 leukemia -17%

CCCSc1nc(Nc2ccc(/C(C)=N\NC(N)=S)cc2)c(C#N)c(-c2ccccc2)n1
inactive: HCT-15 colon 66% | HT29 colon 60.3% | SNB-75 CNS 141% | SNB-19 CNS 83.1% | U251 CNS 73.1% | PC-3 prostate 79.9% | SK-MEL-5 melanoma 80.2% | LOX IMVI melanoma 46.1% | SK-MEL-28 melanoma 84.6% | SK-MEL-2 melanoma 87.9% | EKVX NSCLC 74.4% | SN12C renal 77.9% | UO-31 renal 46.9% | TK-10 renal 95% | ACHN renal 35.4% | CAKI-1 renal 48.1% | A498 renal 102% | CCRF-CEM leukemia 69.3% | MOLT-4 leukemia 52.8%

N/C(=N\C(N)=N\c1nc2ccccc2s1)c1cccc(F)c1
inactive: HCT-15 colon 94.6% [5 µM] | HT29 colon 111% [5 µM] | SNB-75 CNS 89.2% [5 µM] | SNB-19 CNS 96% [5 µM] | U251 CNS 94.1% [5 µM] | PC-3 prostate 75.5% [5 µM] | SK-MEL-5 melanoma 98.2% [5 µM] | LOX IMVI melanoma 83.2% [5 µM] | SK-MEL-28 melanoma 108% [5 µM] | SK-MEL-2 melanoma 98% [5 µM] | EKVX NSCLC 81.4% [5 µM] | SN12C renal 76.9% [5 µM] | UO-31 renal 82.8% [5 µM] | TK-10 renal 187% [5 µM] | ACHN renal 85.9% [5 µM] | CAKI-1 renal 84% [5 µM] | A498 renal 97.1% [5 µM] | CCRF-CEM leukemia 93.9% [5 µM] | MOLT-4 leukemia 84.9% [5 µM]
